In PubChem BioAssay AID2825 (Sanford-Burnham Center for Chemical Genomics, 2010):
Hit rate of the full screen: of about 330,000 compounds, about 1,300 (0.39%) were called active. For the sample, actives were picked, then their nearest neighbours and some compounds at random. Unmarked numbers belong to inactive results.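 How the source made its calls: active means inhibition of 50% or more; inactive means inhibition below 50%.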

Test: NALP3 inflammasome inhibitors in reconstituted yeast, primary screen, luminescence, uHTS (AID 2825);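 further: plate controls were induced DMSO wells for no effect and uninduced yeast grown without galactose for full effect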
Details: Yeast reconstituted NLRP3/ASC/caspase-1, beta-gal luminescence, 24 h; at 10 µM; active compounds read high

Row | SMILES | inhibition
1 | Cc1cc2ccccn2c1C(C[N+](=O)[O-])c1c(F)cccc1Cl (stereo not given) | 58.8% (active)
2 | C[C@]12CCC3C(CC[C@H]4C[C@@H](O)CC[C@]34C)C1CC[C@@H]2O (stereo not given in full) | 63.7% (active)
3 | CSC1=NP(=S)(SC)N(C)c2nc3n(c21)CCC3 (stereo not given) | 14.6%
4 | CNC(=S)N/N=C1\C2CN3CCN(C2)CC1(c1ccccc1)C3 | 2.33%
5 | C[C@]12CC[C@H](O)C[C@H]1CC[C@@H]1C2CC[C@]2(C)[C@@H](C3=CC(=O)OC3)[C@@H](O)C[C@]12O (stereo not given in full) | 8.26%
6 | CN(C)P(=S)(Nc1ccccc1)C(Cl)(Cl)Cl (stereo not given) | 24.4%
7 | Cc1ccc(-c2nc3ccccc3c(=O)n2-c2ccc(Br)cn2)cc1 | 54.6% (active)
8 | C[N+]1(C)CCOC(O)(c2ccc(-c3ccc(C4(O)C[N+](C)(C)CCO4)cc3)cc2)C1 (stereo not given) | 5.92%
9 | O=c1c2ccccc2nc(-c2ccco2)n1-c1ccc(Br)cn1 | 15.6%
10 | COC(=O)C(O)(c1ccc(NC(=O)c2ccco2)c(OC)c1)C(F)(F)F (stereo not given) | 6.52%
11 | N=c1ccccn1Cc1ccccc1 | 1.04%
12 | C/C=C/CC1(CC)C(=O)NC(=S)NC1=O | 0.922%
13 | C[C@]12CC[C@H](O)CC1=C([N+](=O)[O-])CC1C2CC[C@@]2(C)C1CC[C@@H]2O (stereo not given in full) | 21.9%
14 | COCCNC(=O)CN1C2CCC1CC(O)(c1cccnc1)C2 (stereo not given) | 21.8%
15 | CCN1CCN(c2nc3c(c(=O)[nH]2)CCC3)CC1 | 9.34%
16 | CCCCCCCCCCCCn1ccc(=N)cc1 | 74.5% (active)
17 | O=c1c2ccccc2nc(-c2ccccc2)n1-c1ccccn1 | -1.57%
18 | Cc1ccc2c(c1)=C/C(=C\c1c(O)[nH]c(=O)[nH]c1=O)C(=O)N=2 | 8.15%
19 | c1cc2c(cc1[C@H]1OC[C@H]3[C@@H]1CO[C@@H]3c1ccc3c(c1)OCO3)OCO2 | 15.5%
20 | COc1ccc2[nH]c3c(c2c1)CCN[C@H]3C | 10%
21 | Cc1cc(OCc2cc(C(=O)O)oc2C)c2c3c(c(=O)oc2c1)CCCC3 | 13.3%
22 | Cc1nc2nc(C)c(CCC(=O)N3CCC4(CC3)OCCO4)c(C)n2n1 | 11.1%
23 | O=C1/C(=C\c2ccc3c(c2)OCO3)N2CCC1CC2 | 50.3% (active)
24 | O=C(C1CC(=O)N(C2CCCC2)C1)N1CCC2(CC1)OCCO2 (stereo not given) | 25.3%
25 | CC1=C2C(=O)C3C(CC=C4CC(OC5OC(O)C(O)C(O)C5CO)CCC43C)C2CCC12OC1CC(C)CNC1C2C (stereo not given) | 32.4%
26 | c1cc2c(cc1C1OCC3C(c4ccc5c(c4)OCO5)OCC13)OCO2 (stereo not given) | 16.8%
27 | C[C@]12CCC3C(CC[C@H]4C[C@@H](O)CC[C@]34C)C1C[C@@H](O)[C@H]2O (stereo not given in full) | 50.2% (active)
28 | COC(=O)C1=C(c2ccc3ccccc3c2)C[C@@H]2CC[C@H]1N2C(=O)NCCO | -5.73%
29 | CN(C)CC1CCCCC1=O (stereo not given) | 16.4%
30 | NCCc1ccc(S(=O)(=O)F)cc1 | 13.1%
